Bioassay records deposited in PubChem BioAssay by several laboratories.
PfGluPho inh: PfG6PD (Plasmodium falciparum) enzyme inhibition; PfGluPho enzyme, NADPH resazurin-diaphorase fluorescence; inhibition, % at 20 µM; actives 0.78% (n = 350,000);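 active means inhibition reaching at least a set limit at 20 µM in the primary screen, cut at about 59% in these data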
M18AAP inhibitor: blocks P. falciparum M18 aspartyl aminopeptidase; recombinant PfM18AAP, H-Glu-NHMec fluorogenic cleavage; inhibition, % at 7.35 µM; actives 1.2% (n = 290,000); AID 1822;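 active means inhibition above the campaign mean inhibition over all tested compounds plus 3 SD, cut at about 28% in these data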
PHOSPHO1 block: PHOSPHO1 (human) inhibition | recombinant PHOSPHO1, absorbance phosphatase assay | inhibition, % at 13.3 µM | actives 1.1% (n = 290,000) | AID 1565; in the data active means inhibition above about 60%
Target sequence (Q8TCT1 whole entry, looked up): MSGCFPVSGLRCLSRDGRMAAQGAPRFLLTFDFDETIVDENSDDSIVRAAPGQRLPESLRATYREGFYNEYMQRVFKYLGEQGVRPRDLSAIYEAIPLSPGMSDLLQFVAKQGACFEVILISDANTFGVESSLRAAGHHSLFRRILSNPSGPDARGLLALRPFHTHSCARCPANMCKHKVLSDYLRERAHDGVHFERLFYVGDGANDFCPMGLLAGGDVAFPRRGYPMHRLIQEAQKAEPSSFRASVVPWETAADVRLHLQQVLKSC
H9c2 protect: protects H9c2 cardiomyocytes from peroxide injury | H2O2 injury protection, ATPLite, 2 h | protection from H2O2 cell death, % at 20 µM | actives 0.63% (n = 360,000);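 active means compounds giving at least 50% protection of heart cells from peroxide-induced death in the single-dose screen, raw or plate-pattern-corrected value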
ALR inh: human ALR oxidase inhibition via reduced H2O2; AID 485317; P55789; actives 3.8% (n = 290,000); purified ALR, DTT oxidation, H2O2 HRP-luminol luminescence; inhibition, % (no concentration beside the values);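 active means mean replicate inhibition above about 79%, with every replicate also reaching it, limit read from the data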
Target sequence (P55789 whole entry, looked up): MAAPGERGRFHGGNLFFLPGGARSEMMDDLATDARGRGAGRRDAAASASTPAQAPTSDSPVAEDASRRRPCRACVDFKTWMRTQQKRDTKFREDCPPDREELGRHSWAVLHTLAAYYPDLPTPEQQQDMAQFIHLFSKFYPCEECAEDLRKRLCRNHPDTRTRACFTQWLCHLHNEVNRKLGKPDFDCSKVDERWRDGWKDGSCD
Hits are given with their value; n = inactive; x = not tested or not shown. This is a sample that favours compounds with a hit; in the whole collection about 5.6% have one here.

SMILES | PfGluPho inh | M18AAP inhibitor | PHOSPHO1 block | H9c2 protect | ALR inh
C[C@@H]1O[C@@H](OC[C@@H]2O[C@H](Oc3c(-c4ccc(O)cc4)oc4cc(O)cc(O)c4c3=O)[C@@H](O)[C@H](O)[C@H]2O)[C@H](O)[C@H](O)[C@H]1O | n | x | x | n | 80
Cc1occc1C(=O)NC(C)C(C)(C)C (stereo not given) | n | n | n | n | 98
CCN(C(=O)COC(=O)c1ccccc1Oc1ccccc1)c1c(N)n(Cc2ccccc2)c(=O)[nH]c1=O | n | x | x | n | x
O=C(NCc1n[nH]c(=S)n1-c1ccc(F)cc1)c1ccc(S(=O)(=O)N2CCCCC2)cc1 | n | n | n | n | n
O=C(Cc1cccc2ccccc12)Nc1ccc(O)cc1C(=O)O | n | n | x | n | 96.9
Cc1cc(C)nc(Sc2ccc(C=O)cc2[N+](=O)[O-])n1 | n | n | n | n | n
COc1ccc(C(=O)Nc2ccc(S(=O)(=O)Nc3ncccn3)cc2)cc1OC | n | n | 60 | n | n
COc1ccc(/C=N/NC(=O)c2ccc(CSc3nc(C)cc(C)n3)cc2)cc1O | n | n | n | n | 77
N#Cc1nccnc1S(=O)(=O)c1cccs1 | n | n | n | x | n
COc1ccc(CCN2C(=O)CC(N3CCN(C/C=C/c4ccccc4)CC3)C2=O)cc1OC (stereo not given) | n | n | n | n | n
Cn1ccnc1/C(=N\NC(=O)c1ccc(O)cc1)c1cccc([N+](=O)[O-])c1 | n | n | n | n | n
O=C(COC(=O)CNC(=O)c1ccccc1)NC(=O)NC1CCCCC1 | n | x | x | n | n
CCc1ccccc1N=C1S/C(=C/c2ccccc2OCC(=O)N2CCOCC2)C(=O)N1C | n | n | n | n | n
CCN(CC)C(=O)CSc1nc2ccccc2c(=O)n1CC | n | n | n | n | n
Cn1c(SCC(=O)c2ccccc2)nnc1-c1cnccn1 | n | n | 83 | n | 97
Cn1c(CC(O)c2nc3ccccc3n2C)nc2ccccc21 (stereo not given) | n | x | x | n | x
O=C(NCc1n[nH]c(=S)n1-c1ccc(Br)cc1)c1ccc(S(=O)(=O)N2CCOCC2)cc1 | n | 28 | 77 | n | n
CCN(C(=O)CSc1ncccn1)C1CCS(=O)(=O)C1 (stereo not given) | n | n | n | n | n
OCCCNc1ncnc2c1ncn2[C@H]1CN(C2CCCC2)C[C@@H](CO)O1 | x | x | x | n | x
COC(=O)CSc1nc(C)c(C)c(C)c1C(N)=O | n | n | 62 | n | n
COCCn1c(C)cc(C(=O)CSc2ccc(NC(C)=O)cc2)c1C | n | n | n | n | 98
CCCCCCC(=O)Nc1nc(C)c(-c2csc(Nc3ccccc3OC)n2)s1 | n | n | 79.2 | n | x
Cn1c(CC(=O)Nc2ccccc2)n[nH]c1=S | n | n | 60 | n | n
C/C(=N\NC(=O)Cc1c(C)[nH][nH]c1=O)c1cccc(Br)c1 | n | n | n | n | x
CC1CC/C(=N/Nc2ccccc2)C(=O)N1 (stereo not given) | n | n | n | n | 99
SMILES | PfGluPho inh | M18AAP inhibitor | PHOSPHO1 block | H9c2 protect | ALR inh
Cc1cc(C(=O)NN=C2CCCCC2)c2ccccc2n1 | n | n | n | n | 84.3
COc1cc(NC(=O)c2ccc(Cl)cc2)c(Cl)cc1NC(=O)c1cccnc1 | n | n | 63 | n | n
CCOC(=O)c1[nH]c(C)c(C(=O)OCc2ccccc2F)c1C | n | n | n | n | n
COc1ccc(/C=C2\Oc3cc(OCC(=O)N4CCC(C(=O)O)CC4)ccc3C2=O)c(OC)c1OC | n | n | n | n | 91
Cc1ccccc1/C=C/C(=O)c1ccc([N+](=O)[O-])o1 | 80 | x | x | x | n
COC(=O)c1ccc(CNC(=O)CN2C(=O)NC(Cc3ccccc3)(c3ccccc3)C2=O)cc1 (stereo not given) | n | x | x | n | x
CC1CCN(S(=O)(=O)c2ccc(C(=O)Nc3nnc(-c4ccccn4)o3)cc2)CC1 | n | n | 71 | n | n
COCC(=O)N(C)C[C@H]1N[C@@](C)(C(=O)OC)[C@H]2C(=O)N(Cc3ccccc3)C(=O)[C@@H]12 | n | x | x | n | x
CCOc1ccc2[nH]c(=O)c(CN(Cc3ccco3)C(CC)c3nnnn3Cc3ccccc3)cc2c1 (stereo not given) | n | n | n | 86 | n
O=C(CSc1ncnc2nc[nH]c12)Nc1ccccc1C(F)(F)F | n | n | 79 | n | n
CCNC(=O)/C(C#N)=C/c1c(N(Cc2ccccc2)Cc2ccccc2)nc2ccccn2c1=O | n | n | n | 73 | n
CCc1nc(SCc2cccnc2)[nH]c(=O)c1C | n | n | n | n | 99
Nc1nc(CCl)nc(Nc2ccccc2)n1 | n | n | n | n | 87.3
CCCCNC(=O)C1(C)CCN1C(=O)c1cc(OC)ccc1Br (stereo not given) | x | x | x | n | x
O=C(NCc1n[nH]c(=O)c2ccccc12)C1CC(=O)N(c2ccccc2)C1 (stereo not given) | n | x | x | 67.1 | n
O=C(COC(=O)c1cccc(S(=O)(=O)N2CCCC2)c1)Nc1ccc(Cl)cc1 | n | x | x | n | x
O=C(c1cccc(NS(=O)(=O)c2cccc(C(F)(F)F)c2)c1)N1CCOCC1 | n | n | n | n | n
O=c1oc(-c2ccco2)nc2c1cnn2-c1ccccc1 | n | n | n | 51 | n
COc1ccccc1NC(=O)CSc1nc(N)c(-c2ccccc2)c(=O)[nH]1 | n | n | n | n | n
Cc1sc2ncnc(SCc3ccco3)c2c1C | n | n | n | n | 91.5
Cc1ccc(N=Cc2cc(Cc3ccccc3Cl)cc([N+](=O)[O-])c2O)c(O)c1 | n | n | n | n | n
COc1cc(C(=O)N(C)CC(=O)Nc2cccc(F)c2)ccc1OCc1ccccc1 | n | x | x | n | n
COc1cc(/C=C2\SC(=Nc3ccc(O)cc3)NC2=O)cc(OC)c1OC | n | n | n | x | n
O=C(NCc1ccc2c(c1)OCO2)c1ccc(CS(=O)Cc2ccc(Cl)cc2)o1 (stereo not given) | n | n | n | n | n
CCOC(=O)c1ccc(N2C(=O)C=CC2=O)cc1 | 65.7 | n | n | n | n
SMILES | PfGluPho inh | M18AAP inhibitor | PHOSPHO1 block | H9c2 protect | ALR inh
COc1ccc(OC)c(CN2CCN(C(=O)CCC(=O)c3cccs3)CC2)c1 | n | x | x | n | n
O=C1CCCCN1CCc1c[nH]c2ccccc12 | n | n | n | n | 86.8
COc1ccc(COC(=O)CCS(=O)(=O)c2ccc(C)cc2)cc1F | n | x | x | n | x
COc1ccc(OC)c(NC(=O)COC(=O)COc2ccc(Nc3ccccc3)cc2)c1 | n | x | x | n | n
Cc1cccc(NC(=O)CSCc2cc(=O)n3nc(C4CC4)sc3n2)c1 | n | n | n | n | 98
CCN(CC)c1ccc2c(C)cc(=O)oc2c1 | n | x | x | n | 99.0
O=C(Nc1nc(-c2ccccn2)cs1)c1ccc(F)c(S(=O)(=O)N2CCOCC2)c1 | n | x | x | 65.1 | n
COc1ccc2nc3c(cc2c1)c(NC(=O)C1CCCO1)nn3CC(C)C (stereo not given) | n | n | n | 98 | n
N#Cc1ccc(OCC(=O)OCC(=O)Nc2ccc(N3CCOCC3)cc2)cc1 | n | x | x | n | 94
CC(C)CNC(=O)C1CCN(S(=O)(=O)c2ccc3c(c2)OCCO3)CC1 | n | x | x | n | n
COc1ccc(C2CC(=O)n3nc(C45CC6CC(CC(C6)C4)C5)nc3S2)cc1OC (stereo not given) | n | n | n | n | n
C[C@]12c3[nH]c4ccccc4c3CCN1C(=O)C(CC(=O)NCCCn1ccnc1)C[C@@H]2C(=O)N1CCCCC1 (stereo not given in full) | n | x | x | n | n
CC(Sc1nc(N)cc(N)n1)C(=O)NCCC1=CCCCC1 (stereo not given) | n | x | x | n | n
COc1ccc(/C=C/C(=O)c2ccc([N+](=O)[O-])o2)cc1 | n | x | x | n | n
